# Most compounds without a hit are left out; they make up all but 4.6% or so of the library.
# DAX1 inh-1: inhibits human nuclear receptor DAX1; P51843; HEK293 Gal4-DAX1 luciferase reporter, luminescence; inhibition, % at 6.75 µM; 0.99% of 340,000 active;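 active = inhibition above the mean over all tested compounds plus 3 SD, cut at about 4.2% in these data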;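 also: 0% = DAX1-transfected cells with DMSO and 100% = empty-vector control cells with DMSO; inhibition shows as a rise in luminescence from relieved DAX1 repression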
# hcDAF-12 act: activators of H. contortus DAF-12 nuclear receptor | HEK293 hcDAF-12 lit1-tk-luc reporter, luminescence; 0% DMSO, 100% Δ7-dafachronic acid | activation, % at 6.8 µM | 1.4% of 370,000 active;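 active = activation above the mean of all tested compounds plus 3 SD, cut at about 5.5% in these data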;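 also: 100% = response to 3 µM Δ7-dafachronic acid high control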
# hgDAF-12 ag: agonists of H. glycines DAF-12 nuclear receptor; HEK293 GAL4-hgDAF12 UAS-luciferase reporter, agonist luminescence; normalized to butyrate control; activation, % at 6.8 µM; 1.8% of 370,000 active;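 active = activation above a cutoff set at the mean of all screened compounds plus 3 SD, cut at about 10% in these data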;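 also: 0% = DMSO wells and 100% = sodium butyrate wells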
# DAX1 inh-2: DAX1 (NR0B1) inhibition, primary screen. inhibition, % at 6.8 µM. HEK293T StAR-luciferase reporter, SF-1/DAX-1 repression relief. 1.1% of 370,000 active;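 active = inhibition above the mean over all tested compounds plus 3 SD, cut at about 3.6% in these data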;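 also: 0% = DAX-1 cells with DMSO and 100% = cells lacking DAX-1 with DMSO; higher inhibition means more luminescence from relief of DAX-1 repression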
# Wee1 degr inh: inhibitors of human Wee1 degradation; P30291; HeLa Luc-Wee1K328M stability, luciferase luminescence; 100% = proteasome inhibitor MG132 effect; reporter increase, % at 5 µM; 1.2% of 220,000 active; AID 1321;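 active = activation above the mean of all tested compounds plus 3 SD, set per screening run, cut at about 8.8% in these data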;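 also: cells exposed to compound for 20 h before luminescence read; 0% = DMSO alone and 100% = MG132 at 30 µM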
# Target sequence (P30291 whole entry K328M): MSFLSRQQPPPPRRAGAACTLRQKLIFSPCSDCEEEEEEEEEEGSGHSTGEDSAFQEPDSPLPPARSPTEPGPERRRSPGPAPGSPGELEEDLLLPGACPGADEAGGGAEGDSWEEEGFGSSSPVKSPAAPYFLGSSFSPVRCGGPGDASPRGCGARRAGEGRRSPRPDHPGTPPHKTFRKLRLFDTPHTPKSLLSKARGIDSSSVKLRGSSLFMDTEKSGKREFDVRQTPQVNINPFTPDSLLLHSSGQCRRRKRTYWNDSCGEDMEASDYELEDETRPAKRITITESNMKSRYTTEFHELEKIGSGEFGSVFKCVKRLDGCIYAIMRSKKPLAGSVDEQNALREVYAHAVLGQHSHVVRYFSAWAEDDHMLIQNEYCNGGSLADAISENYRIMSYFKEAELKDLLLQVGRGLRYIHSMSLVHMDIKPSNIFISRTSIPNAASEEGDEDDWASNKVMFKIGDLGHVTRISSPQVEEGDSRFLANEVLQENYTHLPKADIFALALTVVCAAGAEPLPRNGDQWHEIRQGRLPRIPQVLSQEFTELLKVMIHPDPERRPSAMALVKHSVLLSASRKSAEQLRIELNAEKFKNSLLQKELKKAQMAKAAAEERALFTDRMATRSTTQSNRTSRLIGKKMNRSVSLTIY
# ssDAF-12 act: activates DAF-12 receptor from parasite S. stercoralis; 1% of 370,000 active; activation, % at 6.8 µM; HEK293 ssDAF-12/GRIP1 lit1-tk-luc reporter, luminescence; % of 3 µM dafachronic acid response;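 active = activation above the mean over all tested compounds plus 3 SD, cut at about 0.9% in these data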;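 also: 0% = DMSO-only wells and 100% = 3 µM delta7-dafachronic acid wells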
# DAX1 conf: confirmation of human DAX1 (NR0B1) inhibitors | shares compounds with DAX1 inh-2 | HEK293T StAR-promoter luciferase reporter, SF-1/DAX-1 repression | inhibition, % at 6.8 µM | 87% of 2,400 active | AID 652134;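 active = inhibition above the average of every tested compound plus 3 SD, cut at about 3.8% in these data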;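 also: 0% = DAX-1 cells with DMSO and 100% = no DAX-1 control cells with DMSO; active compounds raise luminescence by relieving repression of the StAR reporter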
# SF1 AF2mut Luc: nonselective inhibitor or artifact in SF-1 mutant DAX1 counter-screen. HEK293 StAR-luciferase, SF-1 AF2 mutant, luminescence. 78% of 2,400 active. AID 652136. inhibition, % at 6.8 µM. shares compounds with DAX1 inh-2;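 active = inhibition above the mean of all tested compounds plus 3 SD, cut at about 3% in these data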;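 also: 0% = DAX-1 transfected cells with DMSO and 100% = cells without DAX-1 with DMSO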
# * = called active by the depositor; nt = no result shown.
SMILES,DAX1 inh-1,hcDAF-12 act,hgDAF-12 ag,DAX1 inh-2,Wee1 degr inh,ssDAF-12 act,DAX1 conf,SF1 AF2mut Luc
Fc1ccc(-c2nnc(-c3ccc(Cl)cc3Cl)o2)cc1,2.0,4.9,12.3*,5.3*,-0.7,0.5,8.3*,3.6*
Cc1ccc(S(=O)(=O)CCC(=O)OCC(=O)NC2CCS(=O)(=O)C2)cc1 (configuration not stated),0.2,0.0,-0.4,1.4,nt,-1.1,nt,nt
O=C(NNC(=O)c1ccccc1O)c1cc2ccccc2o1,2.1,4.9,5.4,5.6*,nt,1.1*,3.8*,4.0*
O=C(NCCc1nc2ccccc2n1CCOc1ccc2cccnc2c1)C1CCCCC1,nt,0.5,5.1,nt,nt,-1.3,nt,nt
Cc1ccnc(NC(=O)c2cccc(S(=O)(=O)N3CCOCC3)c2)c1,0.4,3.3,10.9*,6.1*,nt,-0.2,4.7*,2.8
Clc1ccc(-c2csc(N3CCOCC3)n2)cc1,0.8,1.4,10.2,1.7,4.8,-0.7,nt,nt
O=C(Nc1ccc2c(c1)OCCO2)c1ccccc1F,-1.6,5.7*,11.1*,4.8*,4.1,0.8,13.9*,6.2*
CCOc1ccc(S(=O)(=O)N2CN(c3cccc(C(C)=O)c3)c3nc4ccccc4nc32)cc1,0.5,-0.2,5.9,0.5,nt,-0.6,nt,nt
COc1ccc(-c2nc(N/N=C(\C)c3ccc(O)cc3)c3ccccc3n2)cc1,-1.2,2.7,6.3,0.8,0.5,-0.7,nt,nt
c1ccc(-n2ncc3c(NC4CCCCCC4)ncnc32)cc1,5.9*,-0.1,10.8*,5.7*,nt,-0.6,10.2*,5.7*
Cc1ccc2c(c1)N(CC(=O)Nc1ccccc1F)C(=O)C(C)O2 (configuration not stated),1.2,-1.8,0.4,0.1,nt,-1.5,nt,nt
CCNC(=O)C1(C)CCCN1C(=O)c1cc(OC)c(OC)c(OC)c1 (configuration not stated),nt,-1.0,1.6,0.5,nt,-1.5,nt,nt
CC(=O)NS(=O)(=O)c1ccc(NC(=O)c2oc3c(Cl)cccc3c2C)cc1,nt,nt,nt,nt,-1.6,nt,nt,nt
Cc1ccc(Cn2cc(CN3CC(N4CCN(C5CCN(C)CC5)CC4)CS3(=O)=O)nn2)cc1 (configuration not stated),nt,0.1,-1.7,4.7*,nt,-1.0,2.6,4.1*
CCOC(=O)CC[C@H]1CC[C@]2(CCCN(C3CCCCC3)C2)O1,nt,-1.1,3.2,0.9,nt,-1.2,nt,nt
O=C(Nc1ccc(Cl)cn1)c1ccc2nccnc2c1,0.9,1.4,7.5,6.4*,nt,1.6*,4.5*,1.8
COc1ccc(C(=O)Nc2ccnn2C2CCN(C(=O)CCC(F)(F)F)CC2)cc1,-0.2,4.7,8.6,5.7*,nt,-1.0,6.4*,8.0*
Cc1ccnc(NC(=O)c2ccc3c(c2)NC(=O)C(C)S3)c1 (configuration not stated),-1.5,4.4,5.9,11.3*,nt,0.4,9.2*,3.9*
Cc1nn(-c2ccccc2)c(Cl)c1/C=N/NC(=O)c1ccn[nH]1,-0.3,5.8*,13.2*,14.4*,nt,0.3,8.8*,5.8*
COc1cc2ccccc2cc1C(=O)Nc1cc(C)ccn1,0.3,6.4*,12.0*,5.3*,nt,0.5,4.2*,2.2
Cn1cccc1Cc1nnc(SCC(N)=O)n1-c1ccc(F)cc1,2.8,-0.6,2.1,-0.1,-2.6,-1.5,nt,nt
Cc1ccc(-c2cc(NC(=O)Cc3c[nH]c4ccccc34)ccc2N(C)c2cccnc2)cc1,nt,4.7,2.0,-0.7,nt,-0.7,nt,nt
CCNc1nc(NCC)n2c(SCC(=O)Nc3ccccc3F)nnc2n1,1.2,-1.8,-4.0,4.5*,nt,-1.1,1.2,0.9
CN(C)S(=O)(=O)c1ccc(C(=O)Nc2ccc3nc(N4CCOCC4)sc3c2)cc1,0.9,-0.3,0.4,-0.9,nt,-1.0,nt,nt
Cc1cccnc1NC(=O)c1sc2ccccc2c1Cl,1.2,3.5,13.2*,10.1*,nt,-0.1,11.3*,5.3*
SMILES,DAX1 inh-1,hcDAF-12 act,hgDAF-12 ag,DAX1 inh-2,Wee1 degr inh,ssDAF-12 act,DAX1 conf,SF1 AF2mut Luc
Nc1nc2c(C(=O)N3CCCC3)nnn2c2ccccc12,nt,3.4,10.9*,4.7*,nt,-0.6,9.2*,4.8*
C[C@H](NC(=O)c1ccco1)C(=O)OCC(=O)N1CC(=O)Nc2ccccc21,0.6,-0.5,3.7,0.5,nt,-0.4,nt,nt
O=C(O)c1ccccc1NN=Cc1ccccc1,4.5*,3.4,9.9,5.6*,nt,0.0,9.3*,5.9*
CCOc1ccc(N(CC(=O)Nc2ccccc2OCC)S(=O)(=O)c2c(C)noc2C)cc1,0.1,0.6,1.0,13.4*,nt,-0.3,15.6*,-6.6
C[C@H]1CN([C@@H](C)CO)C(=O)CCCn2nncc2CO[C@@H]1CN(C)Cc1cccc(C(=O)O)c1,nt,0.3,3.6,1.2,nt,-0.5,nt,nt
CC(CNC(=O)COC(=O)c1cccs1)c1ccccc1 (configuration not stated),0.8,-0.4,1.4,-1.7,nt,-1.4,nt,nt
c1ccc(CNc2ccc3ccccc3n2)nc1,0.4,8.0*,14.6*,7.9*,3.2,1.0*,12.3*,8.2*
O=C(/C=C/c1ccco1)NC1=NCCS1,0.6,3.7,7.1,2.2,-1.4,-0.3,nt,nt
OC1(Cc2ccccc2)CCN(c2ncnc3sccc23)CC1,nt,-5.5,-9.1,nt,nt,-2.2,nt,nt
CCCCC(=O)NC(=S)NNC(=O)CC#N,1.2,-1.6,-0.4,4.7*,2.2,-1.3,1.7,0.4
COc1cc(OC)cc(C(=O)Nc2ccc3nc4n(c(=O)c3c2)CCCCC4)c1,-0.4,-1.5,1.1,6.0*,nt,-1.4,3.2,2.3
CCn1c(=NC(=O)COc2ccccc2)sc2cccc(F)c21,-0.5,-1.7,-1.0,-0.2,-1.5,-1.6,nt,nt
COc1cccc(NC(=O)C(=O)N/N=C(\C)CC(=O)Nc2ccc(NC(C)=O)cc2)c1,0.6,2.4,12.5*,5.8*,nt,-0.3,5.9*,5.8*
CCc1nc2c(OCc3ccc(Cl)cc3Cl)cccn2c1N(C=O)Cc1ccc(OC)cc1,nt,-0.1,0.8,-0.9,nt,-1.0,nt,nt
N/C(=N\OC(=O)c1cccc(C(F)(F)F)c1)c1cnccn1,0.9,4.3,11.0*,5.2*,nt,0.0,7.3*,5.9*
CCOc1ccc(-n2c(SCC(=O)Nc3ccc4cn[nH]c4c3)nnc2-c2ccc(C(C)(C)C)cc2)cc1,nt,-1.1,3.1,-0.7,nt,-1.4,nt,nt
Cc1ccnc(NC(=O)CNC(=O)c2sc3ccccc3c2Cl)c1,1.4,4.9,9.6,10.0*,nt,0.0,11.2*,7.2*
